From PubChem
An excerpt weighted towards active compounds, which were near 2.9% of everything screened.
CF NFkB inh = blocks PAF-induced NF-kB reporter in cystic fibrosis cells | KKLEB NF-kB-GFP reporter, GFP fluorescence overnight | inhibition, % at 5 µM | hit rate 0.86% among 360,000 | AID 588850;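 active = at least 50% inhibition at 5 µM, scaled per plate between neutral and stimulator controls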;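 also: PAF is a Pseudomonas aeruginosa culture filtrate used as stimulus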
KKLEB cytotox = reduces viability of KKLEB cystic fibrosis airway cells | KKLEB CF airway cells viability, ATPlite luminescence, overnight; stronger effect = lower value; cells stimulated with P. aeruginosa culture filtrate | activity change (cytotoxicity), % at 5 µM | hit rate 0.36% among 360,000 | AID 602141;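 active = corrected activity change at or below -50% at 5 µM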
Peg3 prom inh = inhibitors of Peg3 promoter; HeLa PEG-Prom luciferase reporter, luminescence, overnight; inhibition, % at 20 µM; hit rate 1.7% among 360,000;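 active = inhibition of at least 50% at 20 µM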
HIF-2a inh = blocks HIF-2a reporter activity; inhibition, % at 18.8 µM; hit rate 0.72% among 360,000; 786-0 RCC cells HIF-2a reporter, luciferase luminescence, overnight; AID 624352;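 active = inhibition of the luminescence signal of 40% or more relative to plate controls, in a single-dose primary screen at 18.75 µM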
EBV LMP1 NFkB = Epstein-Barr LMP1 NF-kappaB reporter inhibition. LMP1-induced NF-kappaB luciferase reporter cells, luminescence. inhibition, % at 12.5 µM. hit rate 0.69% among 350,000. AID 504558; in the data active = inhibition above about 41%; inconclusive = no clear call, values can overlap the other calls
Shn3 3UTR inh = Schnurri-3 reporter inhibition in Clone20 osteoblasts; Clone20 osteoblast Shn3 3'UTR firefly luciferase, 24 h; inhibition, % at 12.5 µM; hit rate 0.52% among 360,000;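 active = mean inhibition of at least 75% with every replicate also reaching 75%; inconclusive = mean inhibition at least 75% but some replicate below; inactive = mean inhibition below 75%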
Mdm2 MdmX conf = Mdm2/MdmX (human) interaction inhibition, confirmed; SaOS-2 split-luciferase Mdm2/MdmX complementation, luminescence; inhibition, % at 8 µM; hit rate 99% among 740; shares compounds with HIF-2a inh; AID 504601;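 active = mean inhibition of the luminescence signal across two replicates at or above 26 percent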
Target sequence (O15151 whole entry, looked up): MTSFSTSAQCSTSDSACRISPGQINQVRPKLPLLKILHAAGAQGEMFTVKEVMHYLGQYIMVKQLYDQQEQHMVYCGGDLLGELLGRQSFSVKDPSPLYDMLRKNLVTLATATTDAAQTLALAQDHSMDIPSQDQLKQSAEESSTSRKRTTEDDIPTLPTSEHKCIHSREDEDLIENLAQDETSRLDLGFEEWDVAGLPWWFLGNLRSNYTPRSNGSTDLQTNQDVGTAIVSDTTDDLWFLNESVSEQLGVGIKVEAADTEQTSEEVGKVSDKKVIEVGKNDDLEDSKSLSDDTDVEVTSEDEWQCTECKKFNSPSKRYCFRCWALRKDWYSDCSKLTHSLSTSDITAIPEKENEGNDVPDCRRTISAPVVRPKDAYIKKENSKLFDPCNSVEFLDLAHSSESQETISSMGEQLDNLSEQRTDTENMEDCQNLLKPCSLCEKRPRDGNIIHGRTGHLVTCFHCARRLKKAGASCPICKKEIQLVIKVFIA
Target sequence (Q00987 whole entry, looked up): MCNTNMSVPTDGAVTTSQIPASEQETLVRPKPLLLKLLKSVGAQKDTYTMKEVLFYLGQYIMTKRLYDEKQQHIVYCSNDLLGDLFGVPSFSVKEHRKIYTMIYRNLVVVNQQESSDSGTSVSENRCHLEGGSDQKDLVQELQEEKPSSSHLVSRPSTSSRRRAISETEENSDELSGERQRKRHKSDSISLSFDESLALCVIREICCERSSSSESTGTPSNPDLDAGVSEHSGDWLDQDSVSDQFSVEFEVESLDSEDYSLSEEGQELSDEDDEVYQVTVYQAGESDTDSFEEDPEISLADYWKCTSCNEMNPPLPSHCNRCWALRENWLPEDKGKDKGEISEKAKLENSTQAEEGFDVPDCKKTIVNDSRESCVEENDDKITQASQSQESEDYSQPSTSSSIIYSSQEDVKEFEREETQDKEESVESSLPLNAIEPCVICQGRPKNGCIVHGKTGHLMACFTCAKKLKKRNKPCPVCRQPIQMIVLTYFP
HIF-2a conf = HIF-2a inhibition, single concentration confirmation. 786-0 RCC cells, HIF-2a luciferase reporter luminescence, overnight. shares compounds with HIF-2a inh. inhibition, % at 18.8 µM. hit rate 56% among 1,800. AID 651580;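 active = mean inhibition across four replicates of at least 40 percent at the single tested concentration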
HIF-1a cs = counter-screen for HIF-2a inhibitors: HIF-1a inhibition in MiaPaCa-2 cells | inhibition, % at 18.8 µM | hit rate 72% among 1,800 | shares compounds with HIF-2a inh | AID 651589 | MiaPaCa-2 HIF-1a luciferase reporter, desferoxamine, overnight;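 active = mean inhibition of the reporter signal across four replicates at the single tested dose of 50% or more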
Numbers stand for hits.

`Cc1ccc(NC(=O)CN2C(=O)C3CC=C(Cl)CC3C2=O)cc1` (stereo unspecified) gave CF NFkB inh inactive, KKLEB cytotox inactive, Peg3 prom inh inactive, HIF-2a inh inactive, EBV LMP1 NFkB inactive and Shn3 3UTR inh inactive.
Screening CCOc1ccc(OCCn2c(S(=O)(=O)O)nc3c(N)ncnc32)cc1 returned CF NFkB inh inactive, KKLEB cytotox inactive, Peg3 prom inh inactive, HIF-2a inh inactive, EBV LMP1 NFkB inactive and Shn3 3UTR inh inactive.
For COC(=O)c1cc(=O)n(Cc2ccco2)c(=Nc2ccc(F)c(Cl)c2)s1 the results were CF NFkB inh inactive, KKLEB cytotox inactive, Peg3 prom inh 102, HIF-2a inh 67, EBV LMP1 NFkB inactive, Shn3 3UTR inh inactive, HIF-2a conf 62 and HIF-1a cs 105.
Screening CCOC(=O)C1C(=O)C=C(c2ccc(Br)cc2)CC1c1ccco1 (stereo unspecified) returned CF NFkB inh inactive, KKLEB cytotox inactive, Peg3 prom inh inactive, HIF-2a inh inactive, EBV LMP1 NFkB inactive and Shn3 3UTR inh inactive.
For Cc1c2ccccc2nc2c(F)c(NCCO)c(F)c(F)c12 the results were CF NFkB inh inactive, KKLEB cytotox inactive, Peg3 prom inh inactive, HIF-2a inh inactive, EBV LMP1 NFkB inactive and Shn3 3UTR inh inactive.
Screening O=C(/C=C1\C(=O)Nc2ccccc21)/C=C1\C(=O)Nc2ccccc21 returned CF NFkB inh inactive, KKLEB cytotox inactive, Peg3 prom inh inactive, HIF-2a inh inactive, EBV LMP1 NFkB inactive and Shn3 3UTR inh inactive.
`CC(=O)c1ccc(NC(=O)c2cnn3ccccc23)cc1` gave CF NFkB inh inactive, KKLEB cytotox inactive, Peg3 prom inh inactive, HIF-2a inh 75.3, EBV LMP1 NFkB inactive, Shn3 3UTR inh inactive, HIF-2a conf 86.3 and HIF-1a cs inactive.
For CN(C)CCNC(=O)c1cccc(-c2cc(NC=O)c3ncc(-c4cccc(C(F)(F)F)c4)n3c2)c1 the results were CF NFkB inh inactive, KKLEB cytotox inactive, Peg3 prom inh 98, HIF-2a inh 95, Shn3 3UTR inh inactive, HIF-2a conf inactive and HIF-1a cs 106.
For CCC(C)(C)c1ccc(OCCCC[n+]2cccc(C)c2C)c(C(C)(C)CC)c1 the results were CF NFkB inh inactive, KKLEB cytotox inactive, Peg3 prom inh 107, HIF-2a inh 88, EBV LMP1 NFkB inactive, Mdm2 MdmX conf 103, HIF-2a conf 77 and HIF-1a cs 107.
Screening COc1ccc(/C=N/n2cnc3c([nH]c4ccc(F)cc43)c2=O)cc1CN1CCCC1 returned CF NFkB inh inactive, KKLEB cytotox inactive, Peg3 prom inh 91, HIF-2a inh inactive, EBV LMP1 NFkB inactive, Shn3 3UTR inh inactive and Mdm2 MdmX conf 100.
`CN(C)C(=O)N(CCCN1CCOCC1)Cc1cccc2ccccc12` gave CF NFkB inh inactive, KKLEB cytotox inactive, Peg3 prom inh inactive, HIF-2a inh inactive and Shn3 3UTR inh inactive.
COc1ccc(C2NC(=O)NC(C)=C2C(=O)OC2CCCC(C)C2)cc1 (stereo unspecified) was read as CF NFkB inh inactive, KKLEB cytotox inactive, Peg3 prom inh 52, HIF-2a inh 41, EBV LMP1 NFkB inactive, Shn3 3UTR inh inactive, HIF-2a conf inactive and HIF-1a cs inactive.
Screening CC(C)(C)c1ccc(Oc2ccc(NC(=O)c3ccco3)cn2)cc1 returned CF NFkB inh inactive, KKLEB cytotox inactive, Peg3 prom inh inactive, HIF-2a inh 75, EBV LMP1 NFkB inactive, Shn3 3UTR inh inactive, HIF-2a conf inactive and HIF-1a cs inactive.
`CN(C)CCNC(=O)c1cccc(-c2cnc3c(NC=O)cc(-c4cc(F)c(F)c(F)c4)cn23)c1` gave CF NFkB inh inactive, KKLEB cytotox inactive, Peg3 prom inh inactive, HIF-2a inh 88, Shn3 3UTR inh inactive, HIF-2a conf inactive and HIF-1a cs 107.
For Cn1c(NC2CCCCC2)cc(=O)n(C)c1=O the results were CF NFkB inh inactive, KKLEB cytotox inactive, Peg3 prom inh inactive, HIF-2a inh inactive, EBV LMP1 NFkB inactive and Shn3 3UTR inh inactive.
Cc1cc(C)cc(OCC(=O)NCC2CCCO2)c1 (stereo unspecified) was read as CF NFkB inh inactive, KKLEB cytotox inactive, Peg3 prom inh inactive, HIF-2a inh 52, EBV LMP1 NFkB inactive, Shn3 3UTR inh inactive, HIF-2a conf 69 and HIF-1a cs 70.
COc1ccc(-c2cnc3c(NC(C)=O)cc(-c4ccc(C(=O)N5CCOCC5)cc4)cn23)cc1OC was read as CF NFkB inh inactive, KKLEB cytotox inactive, Peg3 prom inh inactive, HIF-2a inh 41, Shn3 3UTR inh inactive, HIF-2a conf inactive and HIF-1a cs inactive.
Screening Cc1cccc2sc(NC(=O)[C@@H]3CCCN3C(=O)c3cccs3)nc12 returned CF NFkB inh inactive, KKLEB cytotox inactive, Peg3 prom inh inactive, HIF-2a inh inactive, EBV LMP1 NFkB inactive and Shn3 3UTR inh inactive.
For COc1cc(OC)c(OC)cc1/C=C/C(=O)c1ccc(NS(=O)(=O)c2ccc(C)cc2)cc1 the results were CF NFkB inh inactive, KKLEB cytotox inactive, Peg3 prom inh inactive, HIF-2a inh 58.6, EBV LMP1 NFkB inactive, Shn3 3UTR inh inactive, HIF-2a conf inactive and HIF-1a cs 50.4.
Screening CNc1cc(-c2cnn(CC(C)C)c2)ncn1 returned CF NFkB inh inactive, KKLEB cytotox inactive, Peg3 prom inh inactive, HIF-2a inh inactive and Shn3 3UTR inh inactive.
CC(C)CCNC(=O)C1CCC(CNS(=O)(=O)c2cccc3nsnc23)CC1 (stereo unspecified) was read as CF NFkB inh inactive, KKLEB cytotox inactive, Peg3 prom inh inactive, HIF-2a inh inactive, EBV LMP1 NFkB inactive and Shn3 3UTR inh inactive.
For COc1ccc(Br)cc1/C=N/n1c(COc2ccccc2)n[nH]c1=S the results were CF NFkB inh inactive, KKLEB cytotox inactive, Peg3 prom inh inactive, HIF-2a inh inactive and Shn3 3UTR inh inactive.
COc1ccc(C)c2sc(N(CCCN(C)C)C(=O)c3ccc(S(=O)(=O)N4CCc5ccccc5C4)cc3)nc12 was read as CF NFkB inh 74.7, KKLEB cytotox -84.5, Peg3 prom inh 101.7, HIF-2a inh 84.8, EBV LMP1 NFkB inactive, Shn3 3UTR inh 92.5, HIF-2a conf inactive and HIF-1a cs 97.1.
Screening CCN(CC)CCNC(=O)c1ccc(NC(=O)c2ccc(S(=O)(=O)N3CCCCCC3)cc2)cc1 returned CF NFkB inh inactive, KKLEB cytotox inactive, Peg3 prom inh inactive, HIF-2a inh inactive, EBV LMP1 NFkB inactive and Shn3 3UTR inh inactive.
Screening O=C(NN=C(Cc1ccccc1)Cc1ccccc1)c1ccccc1F returned CF NFkB inh inactive, KKLEB cytotox inactive, Peg3 prom inh inactive, HIF-2a inh inactive, EBV LMP1 NFkB inactive and Shn3 3UTR inh inactive.
